Compound activity from PubChem BioAssay.
Shiga inhibitor = A qHTS for Small Molecule Inhibitors of Shiga Toxin; inhibition, % at 38.7 µM; 290,000 compounds, 9.2% hits; Vero cells, Shiga toxin protein synthesis inhibition reporter; in the data active = inhibition mostly above about 28%, no sharp cut-off; inactive = mostly below about 43%; note: 0% is about no effect
Pf growth 96h = Primary qHTS for delayed death inhibitors of the malarial parasite plastid, 96 hour incubation; P. falciparum luciferase reporter growth, 96 h; Potency, µM (highest dose often 28.7 µM), for inactives: at the top dose activity change, negative = inhibition, usual class: inhibitors; 320,000 compounds, 6.9% hits; AID 504834, 2011; note: potency is the fitted concentration of half-maximal effect; % is set by controls: 0 for no effect and ±100 for the full control effect
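Two parasite generations (96 h, 37 C, 5% CO2) of compound exposure in infected erythrocytes (0.05% parasitemia, 2% hematocrit). Luciferase-reporter P. falciparum; decreased luminescence indicates inhibited growth, aimed at apicoplast-acting delayed death.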
Pf growth 48h = Primary qHTS for delayed death inhibitors of the malarial parasite plastid, 48 hour incubation. P. falciparum luciferase growth in erythrocytes, 48 h. Potency, µM (series often up to 28.7 µM), for the others: top-dose activity change, negative = inhibition, actives largely listed as inhibitors. 310,000 compounds, 5.9% hits. AID 504832, 2011; note: potency is the fitted concentration of half-maximal effect; % is set by controls: 0 for no effect and ±100 for the full control effect
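Luciferase-expressing parasites in RBCs, 2% Hct / 0.1% parasitemia final; RPMI 1640 + 0.5% Albumax; 37 C, 5% CO2, one generation; luminescence read-out, lower signal = inhibition.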
CHX counter-1 = Cycloheximide Counterscreen for Small Molecule Inhibitors of Shiga Toxin; AID 2314, 2010; max response, %; 300,000 compounds, 12% hits; cell reporter, cycloheximide protein synthesis inhibition counterscreen; in the data active = max response mostly above about 13%, no sharp cut-off; inactive = mostly below about 14%; note: read at 38.3 µM for the half of the compounds with a filed dose; 0% is about no effect
NS1 inh = qHTS Assay for Inhibitors of Influenza NS1 Protein Function | Potency, µM (series often up to 46.1 µM), without a hit: top-dose activity, positive = more growth | 270,000 compounds, 0.4% hits | AID 2326, 2010; calls by dose curve; note: potency is the fitted concentration of half-maximal effect; actives are rising curves; nearly all actives have a fitted effect of over 50% in size
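OD600 was taken as the measure of yeast growth restored by compound in an NS1-expressing S. cerevisiae strain. Cells had been washed out of glucose medium and diluted 1:100 into galactose -URA medium, pH 6.0.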
CHX counter-2 = Cycloheximide Counterscreen for Small Molecule Inhibitors of Shiga Toxin (Confirmatory). AID 2318, 2010. Cycloheximide counterscreen, protein synthesis reporter, Shiga toxin assay. 510 compounds, 3% hits. shares compounds with Shiga inhibitor. Potency, µM (highest dose often 38.3 µM), without a hit: at the highest dose activity (activation), most hits filed as activators; calls by dose curve; note: potency is the fitted concentration of half-maximal effect; 0% is about no effect
* = called active by the depositor; u = inconclusive; x = no result given; + = active, no number; ! = not active in a repeat. The list is not random: actives were taken first. Their share in the collection is about 21%. Unless noted, calls come from the whole dose curve; as a rule, active = well fitted inhibition curve with a large enough effect; inconclusive = small, poorly fitted or top-dose-only effect, or another doubt; inactive = no such curve, though single readings can be large or run the other way.

SMILES	Shiga inhibitor	Pf growth 96h	Pf growth 48h	CHX counter-1	NS1 inh	CHX counter-2
CSc1cccc(NC(=O)COC(=O)c2ccccn2)c1	x	50.1%	70.4%	x	x	x
O=C/C=C/c1ccccc1	63.9*	-10.2%	3.4%	16.4	x	u
Cc1c(C(=O)N2CCc3ccccc32)cnn1C	49.5*	6.8%	16.6%	6.4	-2.0%	5.5%
CC1(C(=O)N(Cc2ccccc2)Cc2ccccc2)CC1(Br)Br (configuration not stated)	-10.9	u	-12.5%	0.9	-16.1%	x
Cc1ccc(NC(=O)c2c(C(F)(F)F)nn(C)c2Cl)cc1C	29.1*	72.3%	42.0%	-1.6	1.1%	-1.6%
CC(=O)Nc1ccc(SCC(=O)NCCc2ccc(F)cc2)cc1	-9.7	2.7%	-5.8%	6.2	4.2%	x
Cc1sc(NC(=O)COc2cccc(-n3cnnn3)c2)c(C#N)c1C	75.2*	7.4%	5.1%	1.6	6.7%	-0.1%
CC1Cc2cc(S(=O)(=O)N3CCCCC3)ccc2N1C(=O)C1CCC1 (configuration not stated)	4.3	u	u	5.1	-3.0%	x
CCOC(=O)c1cnc2c(-c3cccc(Br)c3)cnn2c1C	+	0.5%	50.3%	5.8	-7.1%	2.83µM*
O=S(=O)(c1ccc(Cl)cc1)N1CN(CC2CCCO2)c2nc3ccccc3nc21 (configuration not stated)	7.5	-18.5%	u	-1.6	11.9%	x
CC(C)C(=O)n1nc(-c2cccnc2)nc1NCc1ccc(F)cc1	-2.0	54.6%	-0.8%	5.6	x	x
CCOC(=O)C1=C(C)NC(=O)NC1c1ccc(OCC(=O)Nc2ccccc2)c(OC)c1 (configuration not stated)	39.4*	u	u	7.0	-45.0%	0.0%
Cc1cnc(NC(=O)c2ccc(-c3nc4ccccc4s3)o2)s1	59.6*	11.3%	0.0%	10.6	-12.2%	u
CSc1ccc(/C=C/C(=O)N2CCN(c3ccccn3)CC2)cc1	32.5*	4.1%	29.8%	11.8	-2.8%	-2.2%
CCCCn1c(SCC(=O)c2ccccc2)nc2c1c(=O)[nH]c(=O)n2C	15.6*	13.0%	-6.0%	-1.0	0.5%	0.0%
CCOC(=O)N1CCN(C(=O)CCN2C(=O)/C(=C\c3ccccc3OC)SC2=S)CC1	-7.1	2.8%	u	0.9	12.8%	x
CC(C)NC(=O)C(Cc1ccccc1)N1C(=O)c2ccccc2C1=O (configuration not stated)	-2.9	42.4%	-10.6%	-1.2	9.5%	x
CN(C(=O)c1ccc2c(=O)n3c(nc2c1)CCCCC3)c1ccccc1	+	-15.6%	-29.8%	13.4	-2.0%	4.0%
O=C(O)c1cc(S(=O)(=O)Nc2ccc(OCc3ccccc3)cc2)ccc1Br	39.6*	41.3%	21.3%	10.1	28.3%	u
Fc1ccc(N2CCN(Cc3cnc(Cl)s3)CC2)cc1	7.7	20.0%	-10.5%	-0.9	-1.1%	x
CCOC(=O)c1[nH]c2ccc(OC)cc2c1NC(=O)C(C)N1CCC2(CC1)OCCO2 (configuration not stated)	49.2*	62.8%	u	5.3	-6.3%	-1.3%
O=C1C2CC=CCC2C(=O)N1c1n[nH]c(-c2ccccc2)n1 (configuration not stated)	-19.9	256.8%	74.5%	-4.6	8.0%	x
O=C(O)c1ccccc1C(=O)Nc1ccc(-n2nccc2C(F)(F)F)cc1	30.8*	6.8%	12.1%	8.9	3.5%	-3.8%
CCOC(=O)c1ccc(NC(=S)N(CCN2CCCCCC2)Cc2cccs2)cc1	-3.0	-0.9%	u	-3.6	-4.9%	x
O=C(Sc1cccc2cccnc12)c1ccccc1Br	40.7*	4.65µM*	1.31µM*	7.6	-59.9%	9.3%
SMILES	Shiga inhibitor	Pf growth 96h	Pf growth 48h	CHX counter-1	NS1 inh	CHX counter-2
Cc1ccc(C)c(-c2nnc(NC(=O)CCS(=O)(=O)c3ccccc3)o2)c1	x	21.4%	u	x	x	x
COc1cc(Cl)c(C)cc1NC(=O)CSc1nnc(-c2ccccn2)n1Cc1ccco1	-11.0	u	u	-3.9	-37.2%	x
CC(=O)Nc1cccc(NC(=O)CSc2nc3ccccc3o2)c1	25.1*	u	19.0%	6.9	12.2%	-1.5%
COc1ccc(CCN2CC(C(=O)Nc3cc(F)ccc3F)CC2=O)cc1OC (configuration not stated)	x	-1.1%	u	x	x	x
COc1ccc(CNC(=O)Cn2cc(C(F)(F)F)ccc2=O)cc1	-11.0	-15.8%	-27.0%	5.5	7.7%	x
COc1ccc(CCn2c(=O)c3cccnc3n(Cc3cccc([N+](=O)[O-])c3)c2=O)cc1OC	-6.9	u	17.2%	6.4	x	x
Cc1cc(C)nc(SCc2ccc(C(=O)N/N=C/c3ccccn3)cc2)n1	-3.2	u	u	1.3	x	x
O=C(/C=C/c1ccc(S(=O)(=O)NCc2ccco2)cc1)N1CCN(c2ccccc2)CC1	66.2*	3.7µM*	u	4.2	x	4.6%
Clc1ccc2nsnc2c1NC1=NCCN1	-9.8	92.9%	0.3%	-4.8	x	x
O=C(O)c1ccc(Cl)c(S(=O)(=O)N(Cc2ccccc2)c2ccc(Cl)cc2)c1	8.1	-12.9%	-9.5%	-1.0	4.4%	x
Cc1ccc(S(=O)(=O)Nc2c(C)nn(C)c2C)c(C)c1	x	0.1%	u	x	x	x
Cn1c(=O)c2ncn(CC(=O)NCCOc3ccccc3)c2n(C)c1=O	26.8*	u	-2.2%	4.5	-0.2%	0.3%
Cc1ccccc1Nc1cccc2nonc12	-8.6	6.1%	-15.8%	4.6	-3.7%	x
Cc1cc(C)n(-c2cc(N3CCOCC3)ncn2)n1	30.8*	-28.5%	8.8%	-1.7	-0.8%	-4.0%
CN(Cc1ccc(O)cc1)C1CCCCC1	9.7	-12.8%	-3.6%	-6.0	21.5%	x
Cc1ccc(S(=O)(=O)N2CCC(C(=O)N[C@@H](Cc3ccccc3)C(=O)O)CC2)cc1	34.0*	-16.9%	13.5%	4.6	1.3%	0.1%
COc1ccc(-c2nnc(SCC(=O)N3CCCC(C)C3)o2)c(OC)c1 (configuration not stated)	21.6	x	u	-1.4	-21.2%	x
Cc1nnsc1C(=O)N1CCCC(C(=O)c2ccc(C(F)(F)F)cc2)C1 (configuration not stated)	-3.5	u	23.8%	-1.5	8.2%	x
CC1CCc2sc(C(=O)NN)cc2C1 (configuration not stated)	36.3*	32.5%	47.4%	10.7	x	-2.5%
Cc1ccc(O)c([C@H](CCN(C(C)C)C(C)C)c2ccccc2)c1	48.4*!	-5.7%	1.69µM*	-0.5	15.2%	-2.0%
